# Test results taken from the supplement of paper PMC11001985.
# Compound: C#CCNC(=O)CCSSCCC(=O)NCCc1ccc(C=O)c(C=O)c1
# Experiment: lysine labeling ratio R10:1 (500 µM / 50 µM probe), SILAC-ABPP in living cells; higher = lower intrinsic lysine reactivity toward the probe, active = 2 or less
# Settings: HeLa; probe concentrations 500 vs 50 µM
# Method in brief: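 Measurements came from LC-MS/MS on a TIMS-TOF Pro of mixed SILAC light and heavy HeLa lysates after click to biotin-azide, trypsin digestion, neutravidin capture, DTT release and alkylation. Before lysis, the living cells sat in PBS at room temperature with 50 µM or 500 µM of an alkyne-tagged, disulfide-linked lysine probe, and labels were swapped forward and reverse. R per lysine is the median across both swap directions of the filtered median high-probe/low-probe MS1 peptide ratio. The cap is 20.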
# UniProt O75054, sequence (O75054 whole entry): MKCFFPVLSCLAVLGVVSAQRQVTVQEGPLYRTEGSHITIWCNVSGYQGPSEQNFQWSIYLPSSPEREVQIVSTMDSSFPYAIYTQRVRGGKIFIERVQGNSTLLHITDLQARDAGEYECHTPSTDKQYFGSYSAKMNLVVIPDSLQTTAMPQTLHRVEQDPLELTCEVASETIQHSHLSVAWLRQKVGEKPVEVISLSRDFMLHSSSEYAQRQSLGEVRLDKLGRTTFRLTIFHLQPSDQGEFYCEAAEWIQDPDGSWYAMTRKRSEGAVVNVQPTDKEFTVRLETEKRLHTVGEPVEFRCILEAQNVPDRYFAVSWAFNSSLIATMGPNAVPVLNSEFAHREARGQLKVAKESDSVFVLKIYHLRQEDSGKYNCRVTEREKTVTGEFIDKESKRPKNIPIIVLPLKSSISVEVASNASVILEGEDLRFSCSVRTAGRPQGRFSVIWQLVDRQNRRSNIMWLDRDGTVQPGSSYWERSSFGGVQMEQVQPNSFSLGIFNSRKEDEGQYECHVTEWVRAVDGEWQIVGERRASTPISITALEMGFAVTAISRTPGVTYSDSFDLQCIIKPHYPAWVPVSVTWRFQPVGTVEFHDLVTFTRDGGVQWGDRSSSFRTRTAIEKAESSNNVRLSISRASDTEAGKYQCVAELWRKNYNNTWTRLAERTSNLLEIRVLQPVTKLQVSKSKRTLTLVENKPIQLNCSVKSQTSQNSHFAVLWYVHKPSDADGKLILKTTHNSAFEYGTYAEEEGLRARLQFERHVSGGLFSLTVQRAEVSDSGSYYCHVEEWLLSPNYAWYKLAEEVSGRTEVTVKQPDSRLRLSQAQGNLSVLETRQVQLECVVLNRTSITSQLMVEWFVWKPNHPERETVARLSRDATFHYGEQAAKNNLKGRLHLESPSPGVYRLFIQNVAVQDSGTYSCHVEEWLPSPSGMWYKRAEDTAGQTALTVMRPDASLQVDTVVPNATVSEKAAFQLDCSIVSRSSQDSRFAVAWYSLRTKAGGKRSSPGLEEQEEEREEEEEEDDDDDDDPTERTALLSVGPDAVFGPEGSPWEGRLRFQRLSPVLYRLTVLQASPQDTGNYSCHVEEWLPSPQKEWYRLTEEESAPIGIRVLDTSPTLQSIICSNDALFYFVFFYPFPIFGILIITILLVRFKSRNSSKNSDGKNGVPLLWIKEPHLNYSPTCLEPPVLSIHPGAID
# UniProt P56199, sequence (P56199 whole entry): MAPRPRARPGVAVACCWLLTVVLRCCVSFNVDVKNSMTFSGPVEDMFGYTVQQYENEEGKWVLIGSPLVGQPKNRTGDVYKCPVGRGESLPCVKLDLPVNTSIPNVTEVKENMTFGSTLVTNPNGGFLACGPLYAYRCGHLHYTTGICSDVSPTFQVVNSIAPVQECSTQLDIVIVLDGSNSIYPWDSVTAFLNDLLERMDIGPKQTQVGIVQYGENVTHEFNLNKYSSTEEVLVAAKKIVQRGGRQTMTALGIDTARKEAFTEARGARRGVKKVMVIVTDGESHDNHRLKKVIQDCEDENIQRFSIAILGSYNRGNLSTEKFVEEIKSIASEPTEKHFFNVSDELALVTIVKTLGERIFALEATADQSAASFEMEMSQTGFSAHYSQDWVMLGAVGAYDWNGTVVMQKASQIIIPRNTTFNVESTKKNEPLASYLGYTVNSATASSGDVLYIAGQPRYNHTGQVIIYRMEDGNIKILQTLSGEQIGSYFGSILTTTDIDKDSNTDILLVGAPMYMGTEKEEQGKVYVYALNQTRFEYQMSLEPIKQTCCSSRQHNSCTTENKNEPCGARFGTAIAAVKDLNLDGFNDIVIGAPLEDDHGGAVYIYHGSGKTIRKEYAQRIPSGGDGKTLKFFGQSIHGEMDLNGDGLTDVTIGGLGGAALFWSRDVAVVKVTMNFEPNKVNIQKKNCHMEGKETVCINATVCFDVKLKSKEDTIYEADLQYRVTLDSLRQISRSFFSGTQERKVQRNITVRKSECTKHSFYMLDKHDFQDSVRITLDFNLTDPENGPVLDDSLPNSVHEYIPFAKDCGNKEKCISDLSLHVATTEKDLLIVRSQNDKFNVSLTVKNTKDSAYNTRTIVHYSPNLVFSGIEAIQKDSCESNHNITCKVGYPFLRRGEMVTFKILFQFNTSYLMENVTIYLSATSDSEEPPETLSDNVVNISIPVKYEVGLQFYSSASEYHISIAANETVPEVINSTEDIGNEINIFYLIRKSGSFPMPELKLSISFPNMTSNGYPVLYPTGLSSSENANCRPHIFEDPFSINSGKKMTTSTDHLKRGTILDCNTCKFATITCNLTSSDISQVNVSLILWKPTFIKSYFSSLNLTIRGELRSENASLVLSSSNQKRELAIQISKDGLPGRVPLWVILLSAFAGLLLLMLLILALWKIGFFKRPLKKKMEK
# UniProt P11021, sequence (P11021 whole entry): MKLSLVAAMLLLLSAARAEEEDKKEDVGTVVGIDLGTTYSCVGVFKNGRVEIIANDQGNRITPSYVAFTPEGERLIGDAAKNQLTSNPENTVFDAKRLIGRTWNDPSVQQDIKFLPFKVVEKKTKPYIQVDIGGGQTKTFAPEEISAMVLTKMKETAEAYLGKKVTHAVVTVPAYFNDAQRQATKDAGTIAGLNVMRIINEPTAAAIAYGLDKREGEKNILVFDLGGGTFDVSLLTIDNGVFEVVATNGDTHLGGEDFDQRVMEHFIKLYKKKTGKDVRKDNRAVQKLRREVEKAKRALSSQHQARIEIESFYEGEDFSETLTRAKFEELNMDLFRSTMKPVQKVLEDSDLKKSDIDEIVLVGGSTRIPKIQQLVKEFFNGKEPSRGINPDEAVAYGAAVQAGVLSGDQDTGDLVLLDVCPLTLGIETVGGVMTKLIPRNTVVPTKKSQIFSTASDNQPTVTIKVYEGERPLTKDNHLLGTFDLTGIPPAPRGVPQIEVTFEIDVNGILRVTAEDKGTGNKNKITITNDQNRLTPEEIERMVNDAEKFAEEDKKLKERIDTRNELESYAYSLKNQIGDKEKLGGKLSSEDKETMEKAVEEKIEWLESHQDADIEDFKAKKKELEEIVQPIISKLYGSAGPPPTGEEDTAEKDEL
# UniProt P09496, sequence (P09496 whole entry): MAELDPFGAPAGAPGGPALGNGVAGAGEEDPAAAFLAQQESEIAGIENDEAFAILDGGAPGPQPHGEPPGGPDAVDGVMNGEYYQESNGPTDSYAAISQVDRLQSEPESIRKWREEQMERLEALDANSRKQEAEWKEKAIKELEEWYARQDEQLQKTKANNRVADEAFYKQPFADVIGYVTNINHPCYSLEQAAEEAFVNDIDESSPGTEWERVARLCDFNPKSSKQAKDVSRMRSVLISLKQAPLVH
# UniProt P14618, sequence (P14618 whole entry, looked up): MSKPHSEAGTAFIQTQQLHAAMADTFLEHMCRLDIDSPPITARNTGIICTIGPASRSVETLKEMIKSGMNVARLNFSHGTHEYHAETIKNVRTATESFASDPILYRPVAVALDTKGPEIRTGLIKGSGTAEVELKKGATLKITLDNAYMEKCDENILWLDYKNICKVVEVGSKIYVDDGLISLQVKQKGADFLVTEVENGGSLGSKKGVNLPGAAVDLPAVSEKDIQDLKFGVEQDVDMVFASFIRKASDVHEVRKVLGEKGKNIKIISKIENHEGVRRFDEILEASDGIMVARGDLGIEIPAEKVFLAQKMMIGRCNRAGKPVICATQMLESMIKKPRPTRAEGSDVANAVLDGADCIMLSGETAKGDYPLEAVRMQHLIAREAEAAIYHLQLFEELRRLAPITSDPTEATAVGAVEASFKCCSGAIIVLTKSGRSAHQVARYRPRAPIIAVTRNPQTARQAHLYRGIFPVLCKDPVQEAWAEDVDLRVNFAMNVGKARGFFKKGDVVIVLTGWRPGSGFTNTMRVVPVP
# UniProt P54289, sequence (P54289 whole entry): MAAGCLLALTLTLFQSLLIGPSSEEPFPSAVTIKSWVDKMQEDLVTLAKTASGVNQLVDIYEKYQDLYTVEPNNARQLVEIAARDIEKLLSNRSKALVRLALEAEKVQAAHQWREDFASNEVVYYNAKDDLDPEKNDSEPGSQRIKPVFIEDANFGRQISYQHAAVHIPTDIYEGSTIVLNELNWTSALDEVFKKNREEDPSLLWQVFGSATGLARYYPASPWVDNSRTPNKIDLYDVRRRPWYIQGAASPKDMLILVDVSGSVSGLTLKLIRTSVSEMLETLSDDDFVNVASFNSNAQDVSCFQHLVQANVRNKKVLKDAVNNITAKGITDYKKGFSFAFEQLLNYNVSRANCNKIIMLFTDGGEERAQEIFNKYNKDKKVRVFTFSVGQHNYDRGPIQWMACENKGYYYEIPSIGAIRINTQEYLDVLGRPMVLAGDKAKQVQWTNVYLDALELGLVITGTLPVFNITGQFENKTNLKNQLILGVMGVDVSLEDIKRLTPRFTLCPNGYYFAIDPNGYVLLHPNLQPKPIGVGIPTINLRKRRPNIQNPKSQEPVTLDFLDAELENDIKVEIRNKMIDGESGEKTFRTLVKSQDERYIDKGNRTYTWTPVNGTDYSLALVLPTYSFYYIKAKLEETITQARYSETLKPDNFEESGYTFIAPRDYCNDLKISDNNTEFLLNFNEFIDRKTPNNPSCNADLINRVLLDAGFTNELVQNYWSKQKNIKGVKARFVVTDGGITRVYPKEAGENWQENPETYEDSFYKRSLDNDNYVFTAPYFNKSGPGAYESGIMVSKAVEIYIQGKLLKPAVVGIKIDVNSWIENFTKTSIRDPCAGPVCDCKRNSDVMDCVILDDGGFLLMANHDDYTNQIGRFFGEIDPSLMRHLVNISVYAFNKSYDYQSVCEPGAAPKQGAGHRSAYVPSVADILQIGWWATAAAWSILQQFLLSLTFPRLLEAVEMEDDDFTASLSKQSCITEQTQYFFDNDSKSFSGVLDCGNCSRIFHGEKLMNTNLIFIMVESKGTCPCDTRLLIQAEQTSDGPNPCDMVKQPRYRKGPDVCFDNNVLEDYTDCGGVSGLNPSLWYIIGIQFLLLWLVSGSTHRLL
# UniProt P60903, sequence (P60903 whole entry): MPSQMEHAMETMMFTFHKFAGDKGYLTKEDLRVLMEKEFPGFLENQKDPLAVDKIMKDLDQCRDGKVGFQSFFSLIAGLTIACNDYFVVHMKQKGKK
row,Target,lysine labeling ratio R10:1
1,LRP1 (lysine site: K3988) (UniProt Q07954),4.67 (inactive)
2,TUFM (lysine site: K91) (UniProt P49411),2.38 (inactive)
3,IGF1R (lysine site: K598) (UniProt P08069),5.67 (inactive)
4,PDCD6IP (lysine site: K313) (UniProt Q8WUM4),2.29 (inactive)
5,VCL (lysine site: K453) (UniProt P18206),3.28 (inactive)
6,WDR1 (lysine site: K81) (UniProt O75083),0.967 (active)
7,IARS (lysine site: K641) (UniProt P41252),1.71 (active)
8,FRAS1 (lysine site: K3093) (UniProt Q86XX4),3.29 (inactive)
9,ITGA1 (lysine site: K259) (UniProt P56199),4.65 (inactive)
10,CD109 (lysine site: K1105) (UniProt Q6YHK3),1.09 (active)
11,ITGB1 (lysine site: K100) (UniProt P05556),10.5 (inactive)
12,CEP250 (lysine site: K1048) (UniProt Q9BV73),7.19 (inactive)
13,S100A10 (lysine site: K28) (UniProt P60903),5.79 (inactive)
14,IGSF3 (lysine site: K92) (UniProt O75054),2.4 (inactive)
15,ITGA1 (lysine site: K81) (UniProt P56199),2.7 (inactive)
16,PLXNB2 (lysine site: K941) (UniProt O15031),2.31 (inactive)
17,UniProt P14618 (lysine site: K367),3.33 (inactive)
18,VAPA (lysine site: K174) (UniProt Q9P0L0),1.89 (active)
19,UniProt P06576 (lysine site: K522),3.5 (inactive)
20,UniProt Q6NZI2 (lysine site: K276),4.1 (inactive)

row,Target,lysine labeling ratio R10:1
1,BPTF (lysine site: K604) (UniProt Q12830),8.91 (inactive)
2,HSPA5 (lysine site: K521) (UniProt P11021),1.53 (active)
3,HSPD1 (lysine site: K31) (UniProt P10809),4.2 (inactive)
4,IGSF3 (lysine site: K811) (UniProt O75054),3.23 (inactive)
5,TKT (lysine site: K353) (UniProt P29401),6 (inactive)
6,CLTA (lysine site: K141) (UniProt P09496),2.25 (inactive)
7,ECE1 (lysine site: K177) (UniProt P42892),7.91 (inactive)
8,SERBP1 (lysine site: K72) (UniProt Q8NC51),1.17 (active)
9,ALDOA (lysine site: K42) (UniProt P04075),3 (inactive)
10,UniProt Q9UKX5 (lysine site: K150),2.51 (inactive)
11,CALD1 (lysine site: K534) (UniProt Q05682),0.785 (active)
12,SPTBN1 (lysine site: K1249) (UniProt Q01082),4.92 (inactive)
13,LTF (lysine site: K476) (UniProt P02788),0.862 (active)
14,UniProt Q15303 (lysine site: K109),1.9 (active)
15,IGSF3 (lysine site: K642) (UniProt O75054),1.12 (active)
16,EEF1G (lysine site: K401) (UniProt P26641),2.74 (inactive)
17,CDH2 (lysine site: K223) (UniProt P19022),2.63 (inactive)
18,FLNB (lysine site: K1584) (UniProt O75369),3.06 (inactive)
19,OSBPL5 (lysine site: K446) (UniProt Q9H0X9),1.7 (active)
20,CACNA2D1 (lysine site: K232) (UniProt P54289),3.57 (inactive)
